According to paper PMC12820563, “FoxP3 forms a head-to-head dimer in vivo and stabilizes its multimerization on adjacent microsatellites”:
Whole data set: some 16,000 sequences, median “rpm ratio (pull-down/input)” near 0.5, cut for the highest 2% near 5.5. The sample holds the highest values, similar sequences and a random draw of the others, so the mix is not that of the screen.

Each sequence was assayed against T1, MBP-FoxP3dN (Mus musculus, UniProt Q99JB6 188-423) (assay: PD-seq (MBP pull-down with sequencing); 20 mM Tris-HCl pH 7.5, 100 mM NaCl, 1.5 mM MgCl2, 0.4 uM protein, 0.1 uM dsDNA library, 30 min, room temperature, amylose pull-down; high values mean tight binding). Settings: protein: recombinant; tags: His6-MBP; chain copies: 2; dsDNA, one strand shown.
T1 sequence: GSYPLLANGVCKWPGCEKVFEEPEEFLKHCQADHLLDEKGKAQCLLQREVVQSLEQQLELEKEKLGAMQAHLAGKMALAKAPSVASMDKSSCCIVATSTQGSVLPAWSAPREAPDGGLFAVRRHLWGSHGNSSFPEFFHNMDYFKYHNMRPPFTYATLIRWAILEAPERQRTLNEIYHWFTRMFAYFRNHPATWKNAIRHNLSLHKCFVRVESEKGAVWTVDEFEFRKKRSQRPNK
In short: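 His6-MBP-tagged mouse FoxP3 or FoxP1 fragment lacking the N-terminus, expressed in E. coli, was mixed at 0.4 µM with 0.1 µM Klenow-filled double-stranded degenerate DNA library. Incubation was 30 min at room temperature in Tris pH 7.5 buffer with NaCl and MgCl2. Complexes were caught on amylose resin and washed three times; DNA was released with proteinase K, PCR-barcoded and Illumina-sequenced. Binding is reads-per-million enrichment, pull-down over input, with replicates pooled.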

Sequence | binding signal
GATGATTGTTCTCCCAGCTGATGAATTGTACGTATCGAGTAAACAAATTTTCCTAATCTTTCTGTTCAAGCGCCATCTAC | 0.769 RPM ratio (pull-down/input)
GATGATTGTTCTCCCAGCTGATGAATTAACTGTTTCGAGTAAACAAATTTTCCTAATCTTTCTGTTCAAGCGCCATCTAC | 0.641 RPM ratio (pull-down/input)
GATGATTGTTCTCCCAGCTGATGAATTGGTTATTTCGAGTAAACAAATTTTCCTAATCTTTCTGTTCAAGCGCCATCTAC | 3.1 RPM ratio (pull-down/input)
GATGATTGTTCTCCCAGCTGATGAATTCGATGCATCGAGTAAACAAATTTTCCTAATCTTTCTGTTCAAGCGCCATCTAC | 1.84 RPM ratio (pull-down/input)
GATGATTGTTCTCCCAGCTGATGAATTGGCGAATTCGAGTAAACAAATTTTCCTAATCTTTCTGTTCAAGCGCCATCTAC | 0.898 RPM ratio (pull-down/input)
GATGATTGTTCTCCCAGCTGATGAATTATTTTGCTCGAGTAAACAAATTTTCCTAATCTTTCTGTTCAAGCGCCATCTAC | 0.946 RPM ratio (pull-down/input)
GATGATTGTTCTCCCAGCTGATGAATTGCTTATATCGAGTAAACAAATTTTCCTAATCTTTCTGTTCAAGCGCCATCTAC | 1.61 RPM ratio (pull-down/input)
GATGATTGTTCTCCCAGCTGATGAATTTAGAGACTCGAGTAAACAAATTTTCCTAATCTTTCTGTTCAAGCGCCATCTAC | 0.585 RPM ratio (pull-down/input)
GATGATTGTTCTCCCAGCTGATGAATTTGCGCCTTCGAGTAAACAAATTTTCCTAATCTTTCTGTTCAAGCGCCATCTAC | 3.88 RPM ratio (pull-down/input)
GATGATTGTTCTCCCAGCTGATGAATTCTTAAACTCGAGTAAACAAATTTTCCTAATCTTTCTGTTCAAGCGCCATCTAC | 0.267 RPM ratio (pull-down/input)
GATGATTGTTCTCCCAGCTGATGAATTTGCCCACTCGAGTAAACAAATTTTCCTAATCTTTCTGTTCAAGCGCCATCTAC | 0.555 RPM ratio (pull-down/input)
GATGATTGTTCTCCCAGCTGATGAATTGCTCAAATCGAGTAAACAAATTTTCCTAATCTTTCTGTTCAAGCGCCATCTAC | 0.408 RPM ratio (pull-down/input)
GATGATTGTTCTCCCAGCTGATGAATTGCTGAATTCGAGTAAACAAATTTTCCTAATCTTTCTGTTCAAGCGCCATCTAC | 0.916 RPM ratio (pull-down/input)
GATGATTGTTCTCCCAGCTGATGAATTCTTTGCATCGAGTAAACAAATTTTCCTAATCTTTCTGTTCAAGCGCCATCTAC | 0.99 RPM ratio (pull-down/input)
GATGATTGTTCTCCCAGCTGATGAATTACCCCATTCGAGTAAACAAATTTTCCTAATCTTTCTGTTCAAGCGCCATCTAC | 0.3 RPM ratio (pull-down/input)
GATGATTGTTCTCCCAGCTGATGAATTTGATTGGTCGAGTAAACAAATTTTCCTAATCTTTCTGTTCAAGCGCCATCTAC | 5.03 RPM ratio (pull-down/input)
GATGATTGTTCTCCCAGCTGATGAATTGTTGTGTTCGAGTAAACAAATTTTCCTAATCTTTCTGTTCAAGCGCCATCTAC | 6.09 RPM ratio (pull-down/input)
GATGATTGTTCTCCCAGCTGATGAATTAGGCACGTCGAGTAAACAAATTTTCCTAATCTTTCTGTTCAAGCGCCATCTAC | 1.03 RPM ratio (pull-down/input)
GATGATTGTTCTCCCAGCTGATGAATTTAAGTGCTCGAGTAAACAAATTTTCCTAATCTTTCTGTTCAAGCGCCATCTAC | 0.628 RPM ratio (pull-down/input)
GATGATTGTTCTCCCAGCTGATGAATTCGGCAGCTCGAGTAAACAAATTTTCCTAATCTTTCTGTTCAAGCGCCATCTAC | 1.36 RPM ratio (pull-down/input)
GATGATTGTTCTCCCAGCTGATGAATTTGATTGTTCGAGTAAACAAATTTTCCTAATCTTTCTGTTCAAGCGCCATCTAC | 6.32 RPM ratio (pull-down/input)

Sequence | binding signal
GATGATTGTTCTCCCAGCTGATGAATTGCATGTGTCGAGTAAACAAATTTTCCTAATCTTTCTGTTCAAGCGCCATCTAC | 2.29 RPM ratio (pull-down/input)
GATGATTGTTCTCCCAGCTGATGAATTGCGTATTTCGAGTAAACAAATTTTCCTAATCTTTCTGTTCAAGCGCCATCTAC | 3.53 RPM ratio (pull-down/input)
GATGATTGTTCTCCCAGCTGATGAATTGTATGATTCGAGTAAACAAATTTTCCTAATCTTTCTGTTCAAGCGCCATCTAC | 2.94 RPM ratio (pull-down/input)
GATGATTGTTCTCCCAGCTGATGAATTGTTATTATCGAGTAAACAAATTTTCCTAATCTTTCTGTTCAAGCGCCATCTAC | 5.54 RPM ratio (pull-down/input)
GATGATTGTTCTCCCAGCTGATGAATTGATCAAATCGAGTAAACAAATTTTCCTAATCTTTCTGTTCAAGCGCCATCTAC | 0.304 RPM ratio (pull-down/input)
GATGATTGTTCTCCCAGCTGATGAATTGATTCGCTCGAGTAAACAAATTTTCCTAATCTTTCTGTTCAAGCGCCATCTAC | 0.331 RPM ratio (pull-down/input)
GATGATTGTTCTCCCAGCTGATGAATTTGCCATTTCGAGTAAACAAATTTTCCTAATCTTTCTGTTCAAGCGCCATCTAC | 2.91 RPM ratio (pull-down/input)
GATGATTGTTCTCCCAGCTGATGAATTACTATTATCGAGTAAACAAATTTTCCTAATCTTTCTGTTCAAGCGCCATCTAC | 0.758 RPM ratio (pull-down/input)
GATGATTGTTCTCCCAGCTGATGAATTTAGCATTTCGAGTAAACAAATTTTCCTAATCTTTCTGTTCAAGCGCCATCTAC | 6.35 RPM ratio (pull-down/input)
GATGATTGTTCTCCCAGCTGATGAATTGTGTATGTCGAGTAAACAAATTTTCCTAATCTTTCTGTTCAAGCGCCATCTAC | 5.84 RPM ratio (pull-down/input)
GATGATTGTTCTCCCAGCTGATGAATTCTGTTATTCGAGTAAACAAATTTTCCTAATCTTTCTGTTCAAGCGCCATCTAC | 6.72 RPM ratio (pull-down/input)
GATGATTGTTCTCCCAGCTGATGAATTTTGTCCGTCGAGTAAACAAATTTTCCTAATCTTTCTGTTCAAGCGCCATCTAC | 0.813 RPM ratio (pull-down/input)
GATGATTGTTCTCCCAGCTGATGAATTTTGCTGTTCGAGTAAACAAATTTTCCTAATCTTTCTGTTCAAGCGCCATCTAC | 5.2 RPM ratio (pull-down/input)
GATGATTGTTCTCCCAGCTGATGAATTAACCGATTCGAGTAAACAAATTTTCCTAATCTTTCTGTTCAAGCGCCATCTAC | 0.251 RPM ratio (pull-down/input)
GATGATTGTTCTCCCAGCTGATGAATTCTGCCACTCGAGTAAACAAATTTTCCTAATCTTTCTGTTCAAGCGCCATCTAC | 6.04 RPM ratio (pull-down/input)
GATGATTGTTCTCCCAGCTGATGAATTGAGCGCCTCGAGTAAACAAATTTTCCTAATCTTTCTGTTCAAGCGCCATCTAC | 1.18 RPM ratio (pull-down/input)
GATGATTGTTCTCCCAGCTGATGAATTCACTGCTTCGAGTAAACAAATTTTCCTAATCTTTCTGTTCAAGCGCCATCTAC | 0.345 RPM ratio (pull-down/input)
GATGATTGTTCTCCCAGCTGATGAATTTTATGCATCGAGTAAACAAATTTTCCTAATCTTTCTGTTCAAGCGCCATCTAC | 1.54 RPM ratio (pull-down/input)
GATGATTGTTCTCCCAGCTGATGAATTTGTCTACTCGAGTAAACAAATTTTCCTAATCTTTCTGTTCAAGCGCCATCTAC | 5.77 RPM ratio (pull-down/input)
GATGATTGTTCTCCCAGCTGATGAATTGCAGCAATCGAGTAAACAAATTTTCCTAATCTTTCTGTTCAAGCGCCATCTAC | 2.72 RPM ratio (pull-down/input)
GATGATTGTTCTCCCAGCTGATGAATTTAGATTATCGAGTAAACAAATTTTCCTAATCTTTCTGTTCAAGCGCCATCTAC | 1.31 RPM ratio (pull-down/input)
